This is an account of results in PubChem BioAssay.

“And” between values parts separate entries of the source, which are not always exact repeats. Equal values may be shown once. The source made the active and inactive calls.

Assay [1] relates to Plasmodium falciparum Sir2 (PF13_0152, Sir2A). The assay is described as follows: Plasmodium falciparum Sir2A binding compounds – biochemical, small-molecule microarray, 635 nm fluorescence, primary screen (AID 1098).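 Also: score merges spot fluorescence intensity with its signal-to-noise ratio.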 Conditions: fluorescence 635 nm, higher = more signal.
The nature of assay [2]: probe aDKK1 binding to arrayed compounds – biochemical, biotinylated probe, 635/667 nm fluorescence, primary screen (AID 1099).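 Also: score merges 667nm spot fluorescence with signal to noise across triplicate slides.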 The following applies: small-molecule microarray, higher = more signal.
Assay [3] can be described thus: probe aCHRDL2 binding to arrayed compounds – biochemical, biotinylated probe, 635/667 nm fluorescence, primary screen (AID 1100). The following applies: small-molecule microarray, higher = more signal.
The nature of assay [4]: change in splice reporter luminescence, either direction, cell-based, HEK293, spliceosome inhibition project, primary screen (AID 1101).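 Also: HEK293 cells carrying a splicing-competent luciferase reporter gene; test concentration not given here.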 The following applies: HEK293 splicing luciferase reporter, 24 h, higher = more signal, called active from +8 up or from −8 down.
The target in assay [5] is Fibroblast growth factor 10 (Homo sapiens) (UniProt O15520). The assay is described as follows: compounds binding fibroblast growth factor 10 – biochemical, small-molecule microarray, 635 nm fluorescence, primary screen (AID 1102). Conditions: FGF10 binding, fluorescence 635 nm, higher = more signal.
Chain of Fibroblast growth factor 10 (Homo sapiens) (O15520 whole entry, looked up): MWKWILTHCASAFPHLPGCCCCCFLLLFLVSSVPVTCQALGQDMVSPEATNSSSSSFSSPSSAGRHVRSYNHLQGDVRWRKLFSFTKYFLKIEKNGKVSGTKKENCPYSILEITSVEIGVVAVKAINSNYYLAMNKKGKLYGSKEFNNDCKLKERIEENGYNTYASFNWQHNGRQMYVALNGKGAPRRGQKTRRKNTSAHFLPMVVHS
The test system of assay [6] is glycogen synthase kinase-3 (GSK3A per assay name; protocol says GSK3B). The assay can be described thus: compounds binding glycogen synthase kinase-3 – biochemical, small-molecule microarray, 635 nm fluorescence, GSK3A, primary screen (AID 1103). Also: the record names both GSK3A and GSK3B. Conditions: fluorescence 635 nm, higher = more signal.
Assay [7] has as its target Epidermal growth factor receptor (Homo sapiens) (UniProt P00533). The assay can be described thus: compounds binding epidermal growth factor receptor – biochemical, small-molecule microarray, 635 nm fluorescence, primary screen (AID 1104).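 Also: score merges 667 nm emission intensity with spot signal to noise over triplicate slides.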 The following applies: EGFR binding, higher = more signal.
Assay [8] addresses Follistatin-related protein 3 (Homo sapiens) (UniProt O95633). The assay can be described thus: compounds binding follistatin-related protein 3 – biochemical, small-molecule microarray, 635 nm fluorescence, primary screen (AID 1105).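 Also: score merges emission near 667 nm and signal to noise per printed spot across three slides.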 Conditions: FSTL3 binding, higher = more signal.
The target of assay [9] is Dickkopf-related protein 1 (Homo sapiens) (UniProt O94907). The assay is described as follows: small molecules binding DKK1 protein – biochemical, small-molecule microarray, 635 nm fluorescence scan, primary screen (AID 1106).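 Also: score merges emission near 667 nm with signal to noise over three replicate slides.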 Conditions: higher = more signal.
Chain of Dickkopf-related protein 1 (Homo sapiens) (O94907 whole entry, looked up): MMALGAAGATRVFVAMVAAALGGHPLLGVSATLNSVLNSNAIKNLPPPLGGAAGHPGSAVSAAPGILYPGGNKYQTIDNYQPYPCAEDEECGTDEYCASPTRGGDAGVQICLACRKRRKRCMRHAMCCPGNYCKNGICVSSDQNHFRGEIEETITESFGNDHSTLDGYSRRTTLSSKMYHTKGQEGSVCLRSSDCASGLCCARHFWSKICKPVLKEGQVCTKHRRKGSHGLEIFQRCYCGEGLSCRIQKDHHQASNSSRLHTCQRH
Assay [10] has as its system Inhibin beta A chain (activin A). The assay is described as follows: small molecules binding activin A – biochemical, small-molecule microarray, 635 nm fluorescence scan, primary screen (AID 1107).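 Also: mouse activin A protein probed at 4.33 µg/mL on printed slides; score merges bound-protein fluorescence near 667 nm with spot signal-to-noise.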 The following applies: INHBA, higher = more signal.
For assay [11], the system named is Human papillomavirus type 1a protein E7 (residues 44-93). The assay can be described thus: small molecules binding HPV E7 44-93 – biochemical, small-molecule microarray, residues 44-93, 635 nm fluorescence, primary screen (AID 1108).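 Also: E7 fragment applied at 1 µg/mL in TBST for 1 h at 4 C; score combines spot fluorescence with its signal to noise ratio.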 Conditions: fluorescence 635 nm, higher = more signal.
The nature of assay [12]: hepatitis C replication reporter changes, two-sided – Huh7 cells, luciferase reporter, HCV replication inhibitor project, primary screen (AID 1109).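 Also: huh7 hepatoma cells harbouring a luciferase neomycin HCV replicon reporter; luciferase luminescence as measure of HCV replicon replication; test concentration not given here.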 Conditions: Huh7 HCV replicon luciferase reporter, 48 h; higher = more signal. For orientation: Reporter assays use an easily measured gene product as a stand-in for the process of interest.
In assay [13] the target is Left-right determination factor 2 (Homo sapiens) (UniProt O00292). The assay can be described thus: small molecules binding LEFTY2 protein – biochemical, small-molecule microarray, 635 nm fluorescence scan, primary screen (AID 1110). Conditions: higher = more signal.
Chain of Left-right determination factor 2 (Homo sapiens) (O00292 whole entry, looked up): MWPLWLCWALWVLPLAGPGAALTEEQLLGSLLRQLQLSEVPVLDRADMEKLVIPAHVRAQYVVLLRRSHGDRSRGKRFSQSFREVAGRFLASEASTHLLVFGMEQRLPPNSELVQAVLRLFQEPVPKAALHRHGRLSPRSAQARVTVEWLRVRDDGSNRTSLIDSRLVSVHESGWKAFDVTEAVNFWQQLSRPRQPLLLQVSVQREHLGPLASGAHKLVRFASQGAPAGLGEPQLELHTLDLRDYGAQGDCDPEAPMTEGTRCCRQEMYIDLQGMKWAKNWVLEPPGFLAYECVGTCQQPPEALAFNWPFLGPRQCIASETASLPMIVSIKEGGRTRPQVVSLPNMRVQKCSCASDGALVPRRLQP
The target in assay [14] is Calmodulin-1 (Homo sapiens) (UniProt P0DP23). The assay is described as follows: small molecules binding calmodulin-1 with EGTA – biochemical, small-molecule microarray, Cy5-labelled CALM1, profiling panel (AID 1111).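 Also: labelled calmodulin applied in Tris saline Tween buffer holding calcium plus EGTA and DTT.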 The following applies: Cy5-CALM1 binding fluorescence, higher = more signal.
Assay [15] shares this target. The assay can be described thus: small molecules binding Ca-loaded calmodulin-1 – biochemical, small-molecule microarray, Cy5-labelled CALM1, plus calcium, artefact control for SMM control-protein annotation, profiling panel (AID 1112).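 Also: score merges spot fluorescence with signal to noise from triplicate slides.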 Conditions: Cy5-CALM1 binding fluorescence, higher = more signal.
Assay [16] can be described thus: probe aWnt5a binding to arrayed compounds – biochemical, biotinylated probe, 635/667 nm fluorescence, primary screen (AID 1113).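 Also: score merges 667 nm fluorescence intensity with signal-to-noise per printed feature.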 The following applies: small-molecule microarray, higher = more signal.
Assay [17] in a line: probe aShh binding to arrayed compounds – biochemical, biotinylated probe, 635/667 nm fluorescence, primary screen (AID 1114).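 Also: probe is biotin-labelled aShh protein from a stem cell growth factor screen; measures binding of labelled protein to compounds printed on the slide; score merges feature fluorescence at 667 nm with signal-to-noise.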 The following applies: small-molecule microarray, higher = more signal.
Assay [18] in a line: probe aNog binding to arrayed compounds – biochemical, biotinylated probe, 635/667 nm fluorescence, primary screen (AID 1115).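 Also: probe is biotinylated aNog protein used at 0.15 µg/mL for 1 h at 4 C; z-score combines 667 nm fluorescence of each spot with its signal to noise.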 The following applies: small-molecule microarray, higher = more signal.
For assay [19], the target named is Torsin-1A-interacting protein 1 (Homo sapiens) (UniProt Q5JTV8). The assay can be described thus: compound microarray binding of lysate hLAP1 – cell lysate, small-molecule microarray, COS7 lysate, 635/667 nm fluorescence, primary screen (AID 1116). Conditions: 635 nm fluorescence, higher = more signal.
Chain of Torsin-1A-interacting protein 1 (Homo sapiens) (Q5JTV8 whole entry, looked up): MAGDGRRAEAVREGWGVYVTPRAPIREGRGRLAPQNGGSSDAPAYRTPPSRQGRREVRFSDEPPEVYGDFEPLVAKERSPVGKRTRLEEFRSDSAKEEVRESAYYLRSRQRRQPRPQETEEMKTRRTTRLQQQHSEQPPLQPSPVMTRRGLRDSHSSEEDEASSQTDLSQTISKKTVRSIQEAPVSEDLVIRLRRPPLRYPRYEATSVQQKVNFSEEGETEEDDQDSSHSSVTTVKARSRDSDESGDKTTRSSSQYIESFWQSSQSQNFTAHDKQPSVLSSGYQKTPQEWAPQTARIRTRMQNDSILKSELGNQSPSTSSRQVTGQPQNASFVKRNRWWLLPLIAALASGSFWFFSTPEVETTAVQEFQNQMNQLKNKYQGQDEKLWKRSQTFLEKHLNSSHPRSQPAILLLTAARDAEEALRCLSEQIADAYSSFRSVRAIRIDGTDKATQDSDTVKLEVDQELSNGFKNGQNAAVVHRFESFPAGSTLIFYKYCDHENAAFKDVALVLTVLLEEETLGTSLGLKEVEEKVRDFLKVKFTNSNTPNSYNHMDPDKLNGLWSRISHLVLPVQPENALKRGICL
Assay [20] deals with Alpha-bungarotoxin (Bungarus multicinctus) (UniProt P60615). The assay is described as follows: compounds binding labelled alpha-BTX control protein – biochemical, small-molecule microarray, Alexa647 label, 635/667 nm fluorescence, artefact control for SMM control protein annotation, profiling panel (AID 1117). Conditions: alpha-BTX-A647 binding fluorescence, higher = more signal.
Chain of Alpha-bungarotoxin (Bungarus multicinctus) (P60615 whole entry, looked up): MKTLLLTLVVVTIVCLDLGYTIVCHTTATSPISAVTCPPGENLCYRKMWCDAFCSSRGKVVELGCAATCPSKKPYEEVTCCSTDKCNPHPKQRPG

Chain of Follistatin-related protein 3 (Homo sapiens) (O95633 whole entry, looked up): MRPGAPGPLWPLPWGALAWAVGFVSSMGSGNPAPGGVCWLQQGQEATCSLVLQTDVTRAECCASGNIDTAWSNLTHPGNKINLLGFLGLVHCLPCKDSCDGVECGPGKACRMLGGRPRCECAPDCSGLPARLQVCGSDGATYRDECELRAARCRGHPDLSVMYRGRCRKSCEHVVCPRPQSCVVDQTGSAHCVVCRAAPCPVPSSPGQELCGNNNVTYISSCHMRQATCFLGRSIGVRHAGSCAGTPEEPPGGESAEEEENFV
Chain of Epidermal growth factor receptor (Homo sapiens) (P00533 whole entry, looked up): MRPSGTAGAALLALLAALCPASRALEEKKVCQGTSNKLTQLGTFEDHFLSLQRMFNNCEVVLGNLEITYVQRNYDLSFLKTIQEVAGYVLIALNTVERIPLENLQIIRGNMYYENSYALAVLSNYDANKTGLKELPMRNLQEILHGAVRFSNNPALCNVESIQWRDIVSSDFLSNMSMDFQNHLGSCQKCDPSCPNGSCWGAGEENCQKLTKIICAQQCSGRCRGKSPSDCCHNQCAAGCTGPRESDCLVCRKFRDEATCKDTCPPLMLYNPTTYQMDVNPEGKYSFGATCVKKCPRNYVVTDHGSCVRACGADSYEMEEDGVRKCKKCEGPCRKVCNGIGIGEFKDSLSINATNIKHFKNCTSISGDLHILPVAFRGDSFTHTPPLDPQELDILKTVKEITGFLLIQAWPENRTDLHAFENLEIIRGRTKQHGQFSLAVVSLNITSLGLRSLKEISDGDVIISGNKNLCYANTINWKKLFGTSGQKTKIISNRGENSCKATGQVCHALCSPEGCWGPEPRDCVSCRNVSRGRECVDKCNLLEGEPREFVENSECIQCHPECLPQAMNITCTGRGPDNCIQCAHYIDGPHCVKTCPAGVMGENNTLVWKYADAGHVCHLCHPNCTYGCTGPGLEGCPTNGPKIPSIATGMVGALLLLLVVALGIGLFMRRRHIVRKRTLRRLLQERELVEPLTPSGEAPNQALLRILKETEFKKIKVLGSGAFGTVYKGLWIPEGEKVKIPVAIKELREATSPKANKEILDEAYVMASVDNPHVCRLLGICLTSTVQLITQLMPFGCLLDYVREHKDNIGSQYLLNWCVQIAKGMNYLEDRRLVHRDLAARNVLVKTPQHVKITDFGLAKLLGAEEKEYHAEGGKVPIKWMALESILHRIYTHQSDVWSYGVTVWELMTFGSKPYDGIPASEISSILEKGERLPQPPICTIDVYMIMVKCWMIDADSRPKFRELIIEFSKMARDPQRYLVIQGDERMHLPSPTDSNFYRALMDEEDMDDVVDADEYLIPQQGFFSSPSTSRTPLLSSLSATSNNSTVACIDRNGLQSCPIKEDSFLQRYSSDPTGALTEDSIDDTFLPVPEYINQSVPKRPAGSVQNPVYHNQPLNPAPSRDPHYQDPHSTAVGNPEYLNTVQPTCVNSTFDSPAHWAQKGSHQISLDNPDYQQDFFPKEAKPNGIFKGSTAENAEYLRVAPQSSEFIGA

`C=C[C@@H](OC)[C@H](O)c1ccc(OCCO)cc1`: the composite z-score is 1.43 and -0.202 in assay [1]; 0.644 and -0.649 in assay [2]; 0.75 and 0.283 in assay [3]; -0.72 and -1.24 in assay [5]; -0.586 and -1.15 in assay [6]; -1.55 and -0.957 in assay [7]. Further, the composite z-score in [8] was -0.782 and -0.109; in [9], -1.06 and -0.955; in [10], -0.294 and -1.79; in [11], -0.796 and -1.11; in assay [13], -1.42 and -0.132; in assay [14], -1.29 and -0.831. The composite z-score was -0.778 and -0.247 in assay [15]; -0.298 and -0.242 in [16]; -0.221 and -0.138 in [17]; -0.501 and -0.393 in assay [18]; 0.91 and -0.0877 in assay [19]; -0.7 and -0.37 in assay [20]. For the same molecule, the z-score in [4] was -0.462 (inactive) and -2.83 (inactive); in [12] it was 0.241 and -0.0944.
With `CO[C@H]1COC(=O)CC=C[C@@H](C)COC(=O)[C@H](CCSC)NC(=O)CC=C[C@@H]1C`, the composite z-score is 0.536 and 0.111 in assay [1]; -0.51 and -0.591 in [2]; -1.59 and -2.05 in [3]; 1.12 and 1.16 in assay [5]; 1.29 and 1.3 in assay [6]; 1.28 and 1.69 in assay [7]. The composite z-score in assay [8] is 1.57 and 1.49; in assay [9], 2.29 and 2.22; in [10] it was 0.626 and -0.119; in assay [11] it was -0.467 and -0.849; in assay [13] it was 1.6 and 1.71; in assay [14], -0.957 and -2.78. Besides, the composite z-score in [15] is -1.75 and -3.46; in [16], -0.136 and -0.197; in assay [17] it was -0.138 and -0.34; in [18], -0.385 and -0.754; in [19], 0.995 and 0.363; in assay [20] it was -0.933 and -1.69. The z-score was 0.191 (inactive) and -0.244 (inactive) in assay [4]; -0.0216 and -0.567 in assay [12].
For `COC(=O)C1=C(C)N(Cc2ccccc2)C2=C3C(=O)N(C)C(=O)[C@@H]3[C@@](O)(C(=O)OC)C(=O)N2[C@@H]1c1ccccc1`, the composite z-score in assay [1] was -0.0387 and 0.0245; in [2], 0.0287 and -0.103; in assay [3], -0.282 and -0.486; in assay [5] it was 0.786 and 0.387; in [6], 0.0745 and 0.608; in assay [7] it was 0.533 and 0.834. The composite z-score in assay [8] is 0.285 and 0.502; in assay [9], 0.103 and 0.211; in [10] it was 0.476 and 0.292; in assay [11], -0.517 and 0.0656; in assay [13], 0.356 and 0.796; in assay [14], -0.403 and -0.324. Besides, the composite z-score was -0.668 and -0.691 in [15]; -0.124 and -0.0735 in assay [16]; -0.0035 and -0.16 in [17]; -0.0705 and -0.272 in [18]; 0.015 and -0.101 in [19]; 0.871 and 0.167 in assay [20]. For the same molecule, the z-score in assay [4] is -0.18 (inactive) and -0.675 (inactive); in [12] it was -0.0888 and 1.05.
On to `C=CCN(C(=O)C(c1cccs1)N(C(=O)/C=C\C(=O)O)c1ccc(CCO)cc1)C(C)(C)C` (stereo not given), for which the composite z-score in [1] was -0.202 and 0.938; in [2] it was -0.123 and 0.0381; in assay [3] it was 0.274 and 1.05; in assay [5] it was -0.99 and -2.19; in assay [6] it was -0.265 and -0.746; in assay [7], -1.41 and -1.91. Moreover, the composite z-score is -1.76 and -2.36 in assay [8]; -2.48 and -2.7 in assay [9]; -1.03 and -2.06 in assay [10]; -1.51 and -0.35 in assay [11]; -3.2 and -3.93 in assay [13]; 0.295 and 0.0738 in [14]. Moreover, the composite z-score is 1.1 and 0.871 in assay [15]; -0.148 and -0.27 in assay [16]; -0.0035 and 0.568 in [17]; 1.1 and -0.0102 in assay [18]; 3.3 and 2.33 in assay [19]; -0.263 and -1.06 in assay [20]. Moreover, the z-score in assay [4] is -0.14 (inactive) and 0.253 (inactive); in assay [12], -0.18 and 0.135.
Consider `C[C@@H](ON=C1[C@H]2CCn3c(=O)n(-c4ccccc4)c(=O)n3[C@H]2[C@H](O)[C@@H]2O[C@H]12)c1cn([C@H](CO)Cc2ccccc2)nn1`, for which the composite z-score is 0.494 in [1]; -0.173 in assay [2]; -0.569 in assay [3]; 0.416 in assay [5]; 0.438 in assay [6]; 0.419 in assay [7]. The composite z-score is 0.572 in assay [8]; 0.462 in assay [9]; -0.0477 in assay [10]; 0.46 in assay [11]; 0.605 in assay [13]; 0.0208 in assay [14]. Also, the composite z-score in [15] is -0.549; in assay [16] it was -0.148; in assay [17] it was -0.358; in assay [18], -0.364; in assay [19], -0.0609; in assay [20], 0.24. Besides, the z-score in assay [4] is 0.211 (inactive); in assay [12], -3.71.
